# Assay results reported in ChEMBL document CHEMBL3433997, “St. Jude Leishmania screening dataset” (2016).
# Assays:
# Format in all cases: functional
# [1] = biological target: Solute carrier family 2, facilitated glucose transporter member 1 (Homo sapiens) (UniProt P11166); assay: ST_JUDE_LEISH: Cytotoxicity at 2uM final concentration against transgenic Leishmania Mexicana promastigotes LmGLUT1 that are glucose transport deficient and complemented with the human glucose transporter GLUT1. Activity is measured by DNA content using SYBR green in vitro
# Sequence of Solute carrier family 2, facilitated glucose transporter member 1 (Homo sapiens) (P11166 whole entry): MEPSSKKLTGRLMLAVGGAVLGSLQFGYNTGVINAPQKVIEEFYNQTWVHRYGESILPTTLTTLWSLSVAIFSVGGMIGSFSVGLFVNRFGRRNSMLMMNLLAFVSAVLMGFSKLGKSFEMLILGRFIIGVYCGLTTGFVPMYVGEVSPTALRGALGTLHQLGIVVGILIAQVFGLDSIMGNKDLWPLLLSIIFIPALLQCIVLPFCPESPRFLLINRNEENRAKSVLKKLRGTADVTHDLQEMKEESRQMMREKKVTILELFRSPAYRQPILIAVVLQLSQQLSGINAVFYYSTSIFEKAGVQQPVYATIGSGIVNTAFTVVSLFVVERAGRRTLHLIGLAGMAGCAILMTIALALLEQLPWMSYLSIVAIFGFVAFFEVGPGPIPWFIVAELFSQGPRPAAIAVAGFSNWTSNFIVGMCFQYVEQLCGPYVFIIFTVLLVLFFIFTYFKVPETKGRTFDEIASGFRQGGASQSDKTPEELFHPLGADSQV
# [2] = biological target: Hexose transporter 1 (Plasmodium falciparum) (UniProt O97467); assay: ST_JUDE_LEISH: Cytotoxicity at 2uM final concentration against transgenic Leishmania Mexicana promastigotes LmPfHT that are glucose transport deficient and complemented with the Plasmodium falciparum hexose transporter. Activity is measured by DNA content using SYBR green in vitro
# [3] = biological target: Glucose transporter (Leishmania mexicana) (UniProt O61059); assay: ST_JUDE_LEISH: Cytotoxicity at 2uM final concentration against transgenic Leishmania Mexicana promastigotes LmGT2 that are glucose transport deficient and complemented with the L. Mexicana glucose transporter 2. Activity is measured by DNA content using SYBR green in vitro
SMILES,inhibition [1],inhibition [2],inhibition [3]
COc1ccc(N2CCc3c(-c4cccc5cnccc45)cc(C)nc32)c(C)c1,-0.79%,0.13%,-0.88%
Oc1ccccc1CCNCC1CCc2ccccc2C1 (stereo unspecified),-0.47%,-0.01%,0.73%
O=c1cc(NCCCNCc2cccc3c2OC(F)(F)O3)[nH]c2ccccc12,2.3%,1.38%,1.85%
Fc1ccc2[nH]c(-c3ccc(-c4ccc(CN5CCN(CCN6CCOCC6)CC5)cc4)s3)nc2c1,6.46%,2.96%,1.83%
O=C(c1cc(-c2cccs2)n[nH]1)N1CCN(S(=O)(=O)c2ccc(Br)cc2)CC1,0.07%,3.88%,2.13%
COc1c(C2CCN(CCCCNC(=O)c3ccc(-c4ccc(Cl)cc4)cc3)CC2)ccc2c1C(C)(C)CCC2(C)C,-1.1%,-1.15%,-2.13%
CN(C)CCNC(=O)N1CCCN(c2ncnc3cc(-c4ccccc4)sc23)CC1,8.06%,5.39%,6.1%
CCN(C1CCCCC1)S(=O)(=O)c1ccc(OC)c(N2CCN(C(=O)C(Cl)(Cl)Cl)CC2)c1,-1.48%,-2.46%,-0.47%
CCCCCCCC1=NN2C(=N)C(=Cc3cc(Br)c(OCc4ccc(F)cc4)c(OCC)c3)C(=O)N=C2S1,3.23%,3.17%,2.47%
COc1cccc(CN2CCCC(OC(c3ccc(F)cc3)c3ccc(F)cc3)C2)c1O (stereo unspecified),0.04%,0.76%,-1.69%
O=C(Nc1ccc(Cl)cc1)c1cccc(S(=O)(=O)NC2CCN(CC3CCCCC3)CC2)c1,0.8%,1.68%,3.31%
Nc1nccc2ccc(-c3ccncc3)cc12,5.87%,7.14%,6.25%
